Consider 40 compounds from PubChem BioAssay (NCATS).

Each structure is given as a SMILES string. Inconclusive results are not listed. Unmarked numbers belong to inactive results. Calls of active or inactive are those of the source. Calls follow the shape of the dose curve; as a rule, active = well fitted cell-killing curve with a large enough effect; inconclusive = small, poorly fitted or top-dose-only effect, or effect the other way; inactive = no such curve, though single readings can be large or run the other way.
Potency is read from the fitted curve at half-maximal effect.

The nature of this assay: Quantitative High-Throughput drug screen in 47 multiple myeloma cell lines against the NCATS MIPE library collection: ARD_JJKsccE7 cell viability assay (AID 1918929). To be noted: ARD myeloma cell line viability, CellTiter-Glo, 48 h; series mostly up to 45.8 µM; viability: at the top concentration. The text has this:
PI: Beverly A. Mock Ph.D.
Laboratory of Cancer Biology and Genetics,
Center for Cancer Research, National Cancer Institute,
National Institute of Health, Bethesda, Maryland
Drug resistance and disease progression are common in multiple myeloma (MM) patients, underscoring the need for new therapeutic combinations. […] We hypothesized that effective combinations would reduce MYC expression and enhance p16 activity. […] These preclinical data identify potentially useful drug combinations for evaluation in drug-resistant MM and reveal potential mechanisms of combined drug sensitivity.
Described herein is the primary MIPE qHTS used to cherrypick compounds. Validated compounds were then further tested for potential synergistic activiy.
[1] Peat TJ, Gaikwad SM, Dubois W, Gyabaah-Kessie N, Zhang S, Gorjifard S, Phyo Z, Andres M, Hughitt VK, Simpson RM, Miller MA, Girvin AT, Taylor A, Williams D, D'Antonio N, Zhang Y, Rajagopalan A, Flietner E, Wilson K, Zhang X, Shinn P, Klumpp-Thomas C, McKnight C, Itkin Z, Chen L, Kazandijian D, Zhang J, Michalowski AM, Simmons JK, Keats J, Thomas CJ, Mock BA. Drug combinations identified by high-throughput screening promote cell cycle transition and upregulate Smad pathways in myeloma. Cancer Lett. 2023 Aug 1;568:216284. doi: 10.1016/j.canlet.2023.216284. Epub 2023 Jun 24. PMID: 37356470; PMCID: PMC10408729.
SEQUENCE No. (e.g., 1, 2, 3, etc.); […] (e.g., Cells, Incubation, Reagent, etc.); VALUE and DESCRIPTION.
1; Cells; 5 uL; white, solid bottom 1536-well Greiner assay plate.
2; Compounds; 23 nL; Kalypsis pin tool (Wako USA) equipped with a 1536-well pin head to transfer to the assay plates.
3; Incubation; 48 hours; 37C incubation.
4; Reagent;5uL; CellTiter Glo (Promega).
5; Detector; 425V; Luminescence; Viewlux PerkinElmer.
NOTES (numbers refer to Sequence numbers above)
1. The cell-based screening methods employed in this study were like those previously published. Briefly, the corresponding myeloma cell lines were screened in 1,536-well plates with 500 cells, 5-uL per well for inhibition of cell viability (assessed by measuring ATP levels with CellTiterGlo).
2. NCATS MIPE 4.0 library of approved and investigational drugs were added using the Kalypsis pin tool. Wells treated with DMSO only for 100% viability and media only wells for 0% viability were used as controls.
3. The assay plates were covered and incubated for 48 hours in a 37C, 5% CO2 incubator with controlled humidity.
4. After 48 hours, CellTilter-GloTM luminescent substrate mix (Promega) reagent was added to the assay plate and plates we incubated for 5 min at room temperature.
5. Signal was measured as median relative luminescence units on a ViewLux (PerkinElmer) multiplate reader.
[1] Heske CM, Davis MI, Baumgart JT, Wilson K, Gormally MV, Chen L, Zhang X, Ceribelli M, Duveau DY, Guha R, Ferrer M, Arnaldez FI, Ji J, Tran HL, Zhang Y, Mendoza A, Helman LJ, Thomas CJ. Matrix Screen Identifies Synergistic Combination of PARP Inhibitors and Nicotinamide Phosphoribosyltransferase (NAMPT) Inhibitors in Ewing Sarcoma. Clin Cancer Res. 2017 Dec 1;23(23):7301-7311. doi: 10.1158/1078-0432.CCR-17-1121. Epub 2017 Sep 12. PMID: 28899971; PMCID: PMC6636827.
Background: Cellular ATP, detected with luciferase, serves as a proxy for viable cell number.
Regarding `CN1c2ccccc2C(=O)N2CCc3c([nH]c4ccccc34)C21` (stereo not given), the viability (usually a read-out of living cells in per cent, often relative to untreated cells) is 140%. Turning to `COc1c(C)c2c(c(O)c1CC=C(C)CCC(=O)OCCN1CCOCC1)C(=O)OC2`, the Potency is 1.18 µM (active). Regarding `CCCCC[C@H](O)C=C[C@H]1[C@H](O)CC(=O)[C@H]1CCCCCCC(=O)O`, the “viability” value is 131%. Same read-out and setting: under `NS(=O)(=O)c1cc(Cl)c(Cl)c(S(N)(=O)=O)c1` stands 135%.

`COc1cc2ncnc(Nc3cc(Br)c(O)c(Br)c3)c2cc1OC`: the Potency was 13.2 µM (active). Turning to `Oc1ccc(C=Cc2cc(O)cc(O)c2)cc1`, the “viability” value was 138%. With `CCC(=O)OCC(=O)[C@@]1(OC(=O)CC)[C@@H](C)C[C@@H]2[C@H]3CCC4=CC(=O)C=C[C@]4(C)[C@@]3(F)[C@@H](O)C[C@@]21C`, the Potency is 2.09 µM (active). Turning to `COC(=O)Nc1ccc(-c2nc(N3CCOCC3)c3cnn(C4CCN(C(=O)OC)CC4)c3n2)cc1`, the Potency was 0.526 µM (active). On to `CCCCC(F)(F)[C@@]1(O)CC[C@H]2[C@H](CC(=O)[C@@H]2CCCCCCC(=O)O)O1`, for which the “viability” value is 157%. Take `CC1(C)OC2CC3C4CC(F)C5=CC(=O)C=CC5(C)C4C(O)CC3(C)[C@]2(C(=O)CO)O1` (stereo not given in full): the Potency is 0.0187 µM (active). `C=CC[N+]1([C@H]2C[C@H]3[C@@H]4CC[C@H]5C[C@H](O)[C@@H](N6CCOCC6)C[C@]5(C)[C@@H]4CC[C@]3(C)[C@H]2OC(C)=O)CCCC1`: the “viability” value is 130%.

As to `O=C(O)C1=CO[C@@H](O[C@@H]2O[C@H](CO)[C@H](O)[C@H](O)[C@H]2O)[C@@H]2C(CO)=CC[C@H]12`, the “viability” value is 153%. For `CCCCc1ccc(NS(=O)(=O)c2ccc(C)c(C(=O)N3CCN(c4cccc(C)c4C)CC3)c2)cc1`, the “viability” value is 117%. Turning to `CN(C)CCOc1cc(-c2cn[nH]c2)ccc1NC(=O)C1COc2ccccc2O1` (stereo not given), the “viability” value is 90%. Turning to `COc1ccc2c(c1)CC[C@H]1[C@@H]2CC[C@]2(C)[C@@H](NCCCCCCN3C(=O)C=CC3=O)CC[C@H]12`, the “viability” value was 151%. Turning to `CCN(CCO)CCCOc1ccc2c(Nc3cc(CC(=O)Nc4cccc(F)c4)[nH]n3)ncnc2c1`, the “viability” value is 92.6%. As to `c1cc(OCCN2CCCCC2)cc(-c2n[nH]c3ccc(-c4ncn[nH]4)cc23)c1`, the Potency was 2.35 µM (active). `NC(=O)c1ncn([C@@H]2O[C@H](CO)[C@@H](O)[C@@H]2O)n1`: the “viability” value was 82.7%. On to `CC(=O)O[C@]1(C(C)=O)CC[C@H]2[C@@H]3C=C(Cl)C4=CC(=O)[C@@H]5C[C@H]5[C@]4(C)[C@@H]3CC[C@@]21C`, for which the Potency was 23.5 µM (active). Take `Cc1nc2c([nH]1)CCN(C(=O)c1ccc(NC(=O)c3ccccc3-c3ccccc3)cc1)c1ccccc1-2`: the “viability” value is 92.9%.

For the compound `Cc1ccccc1-n1c(Cn2nc(-c3cccc(O)c3)c3c(N)ncnc32)nc2cccc(C)c2c1=O`, the Potency is 1.05 µM (active). As to `Cc1c(C(=O)Nc2ccc(N3C[C@@H](C)O[C@@H](C)C3)nc2)cccc1-c1ccc(OC(F)(F)F)cc1`, the Potency is 0.935 µM (active). Still for that read-out and setting: with `COc1c(C)cnc(Cn2cnc3c(Cl)nc(N)nc32)c1C` the figure was 0.0418 µM (active); with `COc1cc2nc(-c3cc(F)ccc3O)nc(N[C@@H]3CNC[C@@H]3C(C)(C)O)c2cc1OC`, 6.62 µM (active). Take `CC[C@H](NC(=O)[C@H](C)NC)C(=O)N1C[C@@H](O)C[C@H]1Cc1c(-c2[nH]c3cc(F)ccc3c2C[C@H]2C[C@H](O)CN2C(=O)[C@H](CC)NC(=O)[C@H](C)NC)[nH]c2cc(F)ccc12`: the Potency was 9.35 µM (active). Turning to `FC(F)(F)c1ccc(C=Cc2nc(COc3ccc(CCCCn4ccnn4)cc3)co2)cc1`, the Potency is 0.001 µM (active).

Turning to `CN(C)CC[C@H](CSc1ccccc1)Nc1ccc(S(=O)(=O)NC(=O)c2ccc(N3CCN(Cc4ccccc4-c4ccc(Cl)cc4)CC3)cc2)cc1[N+](=O)[O-]`, the Potency is 8.33 µM (active). As to `Cc1[nH]c(C=C2C(=O)Nc3ccc(S(=O)(=O)N(C)c4cccc(Cl)c4)cc32)c(C)c1C(=O)N1CCN(C)CC1`, the Potency was 6.62 µM (active). As for `CN(C)S(=O)(=O)c1ccc2c(c1)C(=Cc1cc3c([nH]1)CCCC3)C(=O)N2`, the Potency is 8.33 µM (active).

Take `COc1cc([C@H]2Oc3cc([C@H]4Oc5cc(O)cc(O)c5C(=O)[C@H]4O)ccc3O[C@H]2CO)ccc1O`: the “viability” value is 140%. Same read-out and setting: with `Cc1cnc(-c2cc(N3CCN(C(=O)CCS(C)(=O)=O)CC3)ncc2Cl)c(C)c1` the figure was 90.6%. Consider `C[C@@H](O)[C@H]1C(=O)N2C(C(=O)OCOC(=O)C(C)(C)C)=C(SC3CN(C4=NCCS4)C3)[C@H](C)[C@H]12`, for which the “viability” value was 88.2%. Turning to `C[C@H](c1ccc(F)cc1CCCC(=O)O)N(c1cc(F)ccc1F)S(=O)(=O)c1ccc(Cl)cc1`, the “viability” value is 121%. For `Cc1ccc2c(=O)c3cccc(CC(=O)O)c3oc2c1C`, the “viability” value was 158%. In the case of `CN1CCN(c2cccc(Nc3nc4c(-c5ccc(S(C)(=O)=O)cc5)cccn4n3)c2)CC1`, the Potency was 1.32 µM (active).

For `COc1ccc(C=CC(=O)Nc2ccccc2C(=O)O)cc1OC`, the “viability” value was 118%. Regarding `C=C1[C@H](n2cnc3c(=O)[nH]c(N)nc32)C[C@H](O)[C@H]1CO`, the Potency is 9.35 µM (active). Consider `CCC(C)SSc1ncc[nH]1` (stereo not given), for which the Potency was 5.26 µM (active).

With `OCCn1cc(-c2ccc3c(c2)CCC3=NO)c(-c2ccncc2)n1`, the Potency is 13.2 µM (active). For the compound `Cc1ccccc1C(C(=O)NC1CCCCC1)N(C(=O)CNc1ccc(C#N)cc1)c1cccc(F)c1` (stereo not given), the “viability” value is 141%.
